Epigenetic reg: Quantitative High-Throughput Screen for Regulators of Epigenetic Control; 280,000 tested, 0.2% active; Potency, µM (series often up to 53.9 µM), inactives show at the highest dose GFP activation, most hits filed as activators; murine LDR cells, GFP reporter derepression, 30 h; further: % of control where 0% means no effect; nearly all actives have a fitted effect of over 60% in size
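Readout is the number of GFP-expressing murine LDR cells, counted by cytometry following washing. Cells were treated with compound for 30 h at 37 C; the stably integrated CMV-GFP locus is normally silent.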
Vif-A3G inh: qHTS for Inhibitors of Vif-A3G Interactions: qHTS. HeLa A3G-eYFP + Vif (tagged APOBEC3G with the HIV-1 protein that degrades it), YFP fluorescence, overnight. DNA dC->dU-editing enzyme APOBEC-3G (Homo sapiens), Q9HC16. AID 602310, 2012. Potency, µM (titrated, usually from 46.1 µM), for inactives: at the highest dose activity, negative = active, hits mostly inhibitors. 410,000 tested, 0.076% active; further: on the % scale 0 is the no-effect control and ±100 the full control effect; nearly all actives have a fitted effect of over 60% in size
Target sequence (Q9HC16 whole entry, looked up): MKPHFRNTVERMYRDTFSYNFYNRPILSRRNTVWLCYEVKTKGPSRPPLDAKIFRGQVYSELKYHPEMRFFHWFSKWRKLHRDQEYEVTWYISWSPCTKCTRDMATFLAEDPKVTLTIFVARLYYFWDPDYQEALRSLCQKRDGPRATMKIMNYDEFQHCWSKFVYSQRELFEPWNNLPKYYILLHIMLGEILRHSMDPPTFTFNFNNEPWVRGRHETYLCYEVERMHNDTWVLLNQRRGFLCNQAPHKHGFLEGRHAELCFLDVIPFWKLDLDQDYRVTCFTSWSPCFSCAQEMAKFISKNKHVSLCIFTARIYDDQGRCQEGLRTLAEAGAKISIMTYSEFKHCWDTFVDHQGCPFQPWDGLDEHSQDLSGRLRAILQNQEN
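HeLa cells stably expressing Vif and C-terminally eYFP-tagged A3G, seeded overnight at 37 deg C, then exposed to compound by pintool overnight at 37 deg C. Rise in yellow fluorescence (Ex 488/Em 500-530, Acumen) marks blocked Vif-driven A3G degradation.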
PINK1 expr mod: A Quantitative High throughput Screen to Identify Chemical Modulators of PINK1 Expression | Potency, µM (series often up to 76.6 µM), for the others: at the highest dose activation (PINK1 increase), hits mostly activators | 410,000 tested, 0.2% active | PINK1 immunofluorescence, high-content cytometry, 24 h; active means well fitted activation curve with a large enough effect; inconclusive means small, poorly fitted or top-dose-only effect; cell line not stated here; further: % of control where 0% means no effect; nearly all actives have a fitted effect of over 65% in size
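Decision-based qHTS: stable cells, 24 h exposure to five compound concentrations, CCCP as control. Fixed cells stained for PINK1 plus nuclear, mitochondrial and cell markers, cytometer read.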
Vif-APOBEC3F blk: qHTS for Inhibitors of Vif-A3F Interactions: qHTS | HeLa A3F-eYFP + Vif (tagged APOBEC3F with the HIV-1 protein that degrades it), YFP fluorescence increase | Potency, µM (titrated, usually from 46.1 µM), inactives show top-dose activity, negative = active | 390,000 tested, 0.2% active; further: % of control where 0% means no effect; nearly all actives have a fitted effect of over 65% in size
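HeLa cells stably expressing Vif plus C-terminally eYFP-tagged A3F were seeded, incubated overnight at 37 deg C, dosed with compound, incubated overnight again at 37 deg C. Yellow fluorescence (Ex 488/Em 500-530) reported blocked Vif-mediated A3F-eYFP degradation.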
The depositor's hits bear a star; ? = inconclusive; . = no result given; [ ] = remark or other dose. In the library only some 0.52% were active in any assay of this set; here they are far more common. Unless noted, the call rests on the fitted dose curve; in most records, active means well fitted curve in the direction sought with a large enough effect; inconclusive means small, poorly fitted or top-dose-only effect, or another doubt; inactive means no such curve, though single readings can be large; an effect the other way counts as inactive or inconclusive. Potency means the concentration at half of the fitted maximal effect.

SMILES | Epigenetic reg | Vif-A3G inh | PINK1 expr mod | Vif-APOBEC3F blk
COc1ccc2c(c1)OC(C)CN(CCNC(=O)c1csc(-c3cccs3)n1)C2 (stereo unspecified) | . | . | -1.1% | .
O=C(Nc1ccc(OCC(F)(F)C(F)F)c(C(F)(F)F)c1)c1ccccc1O | -1.1% | -10.1% | 15.8µM* | -3.3%
Cc1ccc(-n2nc3c(SCCN4CCOCC4)nnc(C)c3c2C)cc1 | 0.0% | ? | 4.0% | 25.1µM*
O=C(Nc1ccccc1)c1ccc(NCCc2ccccc2)c([N+](=O)[O-])c1 | 12.6µM* | -16.6% | ? | ?
COCc1cc(CN2CCN(C)CC2)c(O)c2ncccc12 | ? | -4.7% | 17.2% | 1.9%
O=C1COc2ccc(C(=O)CSc3nc4ccccc4c(=O)n3-c3ccc(Cl)c(Cl)c3)cc2N1 | ? | ? | -2.1% | 10µM*
CCC1CN(CCNC(=O)c2cn3cc(C)ccc3n2)Cc2cc(OC)ccc2O1 (stereo unspecified) | . | . | 2.6% | .
CC[n+]1ccc(/C=C2\Sc3ccccc3N2CCCS(=O)(=O)[O-])c2ccccc21 | 2.1% | ? | -1.6% | 3.55µM*
Oc1cc(-c2cccs2)cc2c1OCCN(Cc1cn[nH]c1-c1ccc(Cl)cc1)C2 | . | . | 0.1% | .
O=C(Cc1c(F)cccc1Cl)Nc1ccon1 | -1.2% | 0.8% | 7.94µM* | 7.3%
Cc1c(C(=O)NCCCN2CCCC2=O)cnn1-c1ncc2c(n1)-c1ccccc1CC2 | . | . | -0.8% | .
CCN(CCO)C(=O)c1cnn(-c2ncc3c(n2)-c2ccccc2CCC3)c1C1CC1 | . | . | 0.3% | .
CCCS(=O)(=O)NCc1c(C)ncc2c1CCN(C(=O)/C=C/c1ccccc1)C2 | . | . | 1.0% | .
COCCNC(=S)N/N=C(\C)c1ccc2cc(OC)ccc2c1 | 7.94µM* | -13.8% | 2.2% | -1.3%
COC(=O)Cn1c(C)c(/C=C/c2cc[n+](C)cc2)c2ccccc21 | . | ? | -0.4% | 11.2µM*
CC(C)N1CCc2c(sc(NC(=O)c3nc4ccccc4s3)c2C(N)=O)C1 | -4.2% | -14.8% | 25.4% | ?
CCCCCCCCCCCCCCCC[n+]1ccc(C)c2ccccc21 | . | -11.0% | . | .
Oc1[nH]c2ccccc2c1N=Nc1ccccn1 | . | -4.1% | 7.7% | 0.2%
CCC(C(=O)NCc1cc(OC)ccc1OC)n1nc(C)c2sc3ccccc3c2c1=O (stereo unspecified) | -3.2% | . | 0.4% | .
COc1cccc(C2c3c(oc4ccc(Cl)cc4c3=O)C(=O)N2c2cc(C)on2)c1OC (stereo unspecified) | 2.2% | 0.9% | 12.6µM* | 0.3%
CCCC[C@@H](C=O)NC(=O)[C@H](CC(C)C)NC(=O)[C@H](CC(C)C)NC(C)=O | 11.2µM* | . | . | .
COc1ccccc1C1CN(CCNC(=O)c2ccccc2Cl)Cc2ccccc2O1 (stereo unspecified) | . | . | -0.5% | .
COc1ccc(OC)c(NC(=O)c2sc3nc(Cc4ccccc4)cc(C(F)(F)F)c3c2N)c1 | -1.0% | -0.5% | ? | 10µM*
CCN(CC)c1ccc2cc(-c3nc4sc5c(c4c(=O)[nH]3)CCC(C(C)(C)C)C5)c(=O)oc2c1 (stereo unspecified) | 1.4% | 10µM* | 2.3% | ?
CC(NC1=CC(=O)c2cccnc2C1=O)C(O)c1ccccc1 (stereo unspecified) | . | 10µM* | -0.6% | ?
SMILES | Epigenetic reg | Vif-A3G inh | PINK1 expr mod | Vif-APOBEC3F blk
Cc1ccc(NC(=O)c2ccccc2NS(=O)(=O)c2ccc(Cl)s2)cc1 | -1.3% | -6.2% | 20µM* | -21.1%
CO[C@H]1[C@H](NC(=O)c2ccsc2)c2ccccc2C12CCN(Cc1cc3ccccc3o1)CC2 | . | . | -0.1% | .
O=C(O)c1cccc(-c2ccc(/C=N/Nc3ccc([N+](=O)[O-])cc3)o2)c1 | 4.6% | ? | -0.7% | 22.4µM*
COCCCn1c(=O)/c(=C\c2ccccc2OC(F)F)s/c1=C(/C#N)C(N)=O | ? | -0.3% | 35.5µM* | ?
CC(C)c1c(C(=O)NCCN2CCOCC2)cnn1-c1nccc(-c2cccs2)n1 | . | . | 0.3% | .
CNC(=O)c1c(NC(=O)c2ccc(S(=O)(=O)N(C)c3ccccc3)cc2)sc2c1CCN(C(C)C)C2 | . | ? | 9.7% | 7.08µM*
Cc1cc(CNC(=O)c2cnn(-c3nccc(-c4ccc5c(c4)OCO5)n3)c2C2CC2)on1 | . | . | 0.5% | .
Oc1cc(-c2nc3ccccc3s2)cc2c1OCCN(Cc1cccn1-c1ccccn1)C2 | . | . | -0.2% | .
COc1ccc(O)c(CN2CCC3(CCC(CNC(=O)c4ccco4)O3)CC2)c1 (stereo unspecified) | . | . | 0.0% | .
N#C/C(=C/c1ccc(N2CCCCCC2)o1)c1ccc(Cl)cc1 | 7.08µM* | ? | 7.94µM* | ?
Cc1ccc(NC(=S)N/N=C2\CCCCC2C)cc1 (stereo unspecified) | 1.1% | ? | 9.3% | 22.4µM*
COc1ccc(/C=C2\SC(=S)N(CCCCCC(=O)Nc3cc(C)on3)C2=O)cc1OC | . | 0.5% | 14.1µM* | -7.5%
CCOc1ccc(C(=O)Nc2cc(-c3nc4ccccc4[nH]3)ccc2C)cc1[N+](=O)[O-] | -4.3% | -7.9% | 3.1% | 6.0%
Cc1nc2sccn2c1CN1CCC2(CC1)CC2C(=O)Nc1ccc2c(c1)OCO2 (stereo unspecified) | . | . | -0.5% | .
CSc1nnc(CNC(=O)c2cccc3ccccc23)n1-c1ccccc1C | . | . | 2.7% | .
Cc1cccc(CNC(=O)c2cnn(-c3ncc4c(n3)-c3ccccc3CC4)c2C2CC2)n1 | . | . | -1.3% | .
Cc1cc(/C=C2\SC(=S)N(Cc3ccco3)C2=O)c(C)n1-c1ccccc1 | ? | ? | 2.8% | 20µM*
O=C(Nc1nccs1)c1ccc(-c2ccc([N+](=O)[O-])cc2)o1 | 1.1% | -1.4% | 35.5µM* | 8.0%
COc1ccc(CNC(=O)c2sc3nc4c(c(C(F)(F)F)c3c2N)CCC4)cc1OC | -1.0% | 1.2% | -0.7% | ?
Oc1c(CN2CCN(c3ccccc3)CC2)cc(Br)c2cccnc12 | ? | 1.2% | 2.8% | ?
CC(=O)O[C@]1(C(C)=O)CC[C@H]2[C@@H]3C[C@H](C)C4=CC(=O)CC[C@]4(C)[C@H]3CC[C@@]21C | -1.8% | 0.8% | 31.6µM* | -2.8%
CCN1CCCC1CNC(=O)c1cnn(-c2nccc(-c3cc4ccccc4o3)n2)c1C1CC1 (stereo unspecified) | . | . | 1.0% | .
CC(C)CC(=O)NC(=S)N(Cc1ccccc1)Cc1ccccc1 | 1.1% | -2.9% | 8.7% | 25.1µM*
COc1ccc(C(=O)C/C(=C\C(=O)c2ccc(C)cc2)c2ccccc2)cc1 | -1.6% | 2.2% | 25.1µM* | -17.6%
CN(C)c1ccc(C=C2SC(=S)N(Cc3ccco3)C2=O)cc1 | . | ? | 17.7% | ?
COC(=O)C1CCCCN1Cc1ccc2c(c1)CN(C1CCSCC1)CCO2 (stereo unspecified) | . | . | 0.7% | .
